Measurements taken from PubChem BioAssay (NCATS).
Results filed as inconclusive are left out. The source made the active and inactive calls. Unless noted, the call rests on the fitted dose curve; in most records, active means well fitted curve in the direction sought with a large enough effect; inconclusive means small, poorly fitted or top-dose-only effect, or another doubt; inactive means no such curve, though single readings can be large; an effect the other way counts as inactive or inconclusive.

Tests used:
[1] = target: Cytochrome P450 1A2 (Homo sapiens) (UniProt P05177); assay: p450-cyp1a2 (AID 410; calls by dose curve; further: potency means the concentration at half of the fitted maximal effect;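 on activity change, negative = inhibition: -100% = full effect of reference inhibitor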)
Chain of Cytochrome P450 1A2 (Homo sapiens) (P05177 whole entry, looked up): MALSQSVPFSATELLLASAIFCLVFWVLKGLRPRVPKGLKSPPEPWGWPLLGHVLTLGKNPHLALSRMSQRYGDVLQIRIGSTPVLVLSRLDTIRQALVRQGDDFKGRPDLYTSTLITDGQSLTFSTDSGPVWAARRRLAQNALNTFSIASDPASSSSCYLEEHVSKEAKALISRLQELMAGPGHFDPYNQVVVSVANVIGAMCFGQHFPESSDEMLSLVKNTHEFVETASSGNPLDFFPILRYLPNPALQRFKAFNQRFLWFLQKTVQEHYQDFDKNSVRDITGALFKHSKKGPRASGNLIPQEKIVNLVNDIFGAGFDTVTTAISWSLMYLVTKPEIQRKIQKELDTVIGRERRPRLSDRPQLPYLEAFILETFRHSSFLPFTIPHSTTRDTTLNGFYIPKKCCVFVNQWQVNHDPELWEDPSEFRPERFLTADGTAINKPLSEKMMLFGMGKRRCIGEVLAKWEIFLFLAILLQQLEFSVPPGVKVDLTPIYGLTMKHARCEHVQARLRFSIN
Method in brief: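 Luminescent demethylation readout: Luciferin-ME (100uM, equal to Km) turned over by 20nM CYP1A2 for 60 min at room temperature after NADPH regeneration addition, following 10 min compound preincubation. Normalization used 57 uM furafylline as full inhibition.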

[2] = target: Glucocorticoid receptor (Homo sapiens) (UniProt P04150); assay: GR-GFP Redistribution (AID 450;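 active means compounds whose dose series gives a full or clear partial fitted curve of increased nuclear translocation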; further: potency means the concentration at half of the fitted maximal effect); details: U2OS GR-GFP nuclear translocation, laser cytometry, 2 h
Chain of Glucocorticoid receptor (Homo sapiens) (P04150 whole entry, looked up, the tested form may be a part): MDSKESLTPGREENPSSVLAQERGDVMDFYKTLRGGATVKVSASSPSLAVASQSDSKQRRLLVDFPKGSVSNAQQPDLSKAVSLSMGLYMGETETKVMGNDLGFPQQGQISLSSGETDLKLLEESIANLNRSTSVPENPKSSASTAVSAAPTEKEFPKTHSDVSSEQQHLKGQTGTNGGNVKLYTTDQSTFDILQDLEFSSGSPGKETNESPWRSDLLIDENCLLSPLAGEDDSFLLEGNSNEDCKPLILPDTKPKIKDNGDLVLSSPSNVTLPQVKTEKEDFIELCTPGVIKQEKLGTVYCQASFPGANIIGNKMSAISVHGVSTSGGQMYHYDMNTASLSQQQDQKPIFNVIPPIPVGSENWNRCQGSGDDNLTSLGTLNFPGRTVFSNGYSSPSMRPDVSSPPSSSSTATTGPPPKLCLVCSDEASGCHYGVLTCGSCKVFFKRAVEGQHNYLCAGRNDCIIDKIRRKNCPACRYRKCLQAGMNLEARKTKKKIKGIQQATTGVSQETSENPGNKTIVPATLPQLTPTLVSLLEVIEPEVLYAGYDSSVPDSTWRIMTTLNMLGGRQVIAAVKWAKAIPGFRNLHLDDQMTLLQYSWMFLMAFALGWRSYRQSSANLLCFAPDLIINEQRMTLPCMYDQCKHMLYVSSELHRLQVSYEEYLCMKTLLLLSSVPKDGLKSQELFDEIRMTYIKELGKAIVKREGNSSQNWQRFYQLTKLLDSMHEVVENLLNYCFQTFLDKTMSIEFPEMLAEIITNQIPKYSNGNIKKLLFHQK

[3] = target: Glucocorticoid receptor (Homo sapiens) (UniProt P04150); assay: GR-EFC Redistribution (AID 451; calls by dose curve; further: potency means the concentration at half of the fitted maximal effect); details: CHO-K1 GR-EFC translocation, beta-gal luminescence, 2 h
Method in brief: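 CHO-K1 cells stably expressing nuclear-localized β-gal enzyme acceptor and GR fused C-terminally to the enzyme donor fragment; ligand-driven nuclear translocation restores β-gal by complementation. Compounds titrated up to 46 uM final, 2 h at 37 °C; luminescence read.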

[4] = target: Mitogen-activated protein kinase 10 (Mus musculus) (UniProt Q61831); assay: JNK3 AlphaScreen Assay (AID 530; active means well fitted curve in either direction with a large enough effect, not every such curve was filed as active;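 further: kinase came from lysate of stimulated human HepG2 cells; signal reports phosphorylation of biotinylated GST-cJun 1-79 at Ser73 with 10 µM ATP; on the % scale 0 is the no-effect control and ±100 the full control effect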)
Method in brief: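 Phosphorylation of biotinylated GST-cJun(1-79) at Ser73 is measured by AlphaScreen proximity luminescence. Enzyme is JNK3 in HepG2 lysates activated with interleukin-1beta and tumor necrosis factor alpha; ATP is 10 uM final.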

[5] = target: 3',5'-cyclic-AMP phosphodiesterase 4B (Homo sapiens) (UniProt Q07343); assay: qHTS Assay for Inhibitors of PDE-IV (AID 607; active means well fitted activation curve with a large enough effect in the main read-out, with a control signal flat, not every such curve was filed as active; further: % of control where 0% means no effect)
Chain of 3',5'-cyclic-AMP phosphodiesterase 4B (Homo sapiens) (Q07343 whole entry, looked up): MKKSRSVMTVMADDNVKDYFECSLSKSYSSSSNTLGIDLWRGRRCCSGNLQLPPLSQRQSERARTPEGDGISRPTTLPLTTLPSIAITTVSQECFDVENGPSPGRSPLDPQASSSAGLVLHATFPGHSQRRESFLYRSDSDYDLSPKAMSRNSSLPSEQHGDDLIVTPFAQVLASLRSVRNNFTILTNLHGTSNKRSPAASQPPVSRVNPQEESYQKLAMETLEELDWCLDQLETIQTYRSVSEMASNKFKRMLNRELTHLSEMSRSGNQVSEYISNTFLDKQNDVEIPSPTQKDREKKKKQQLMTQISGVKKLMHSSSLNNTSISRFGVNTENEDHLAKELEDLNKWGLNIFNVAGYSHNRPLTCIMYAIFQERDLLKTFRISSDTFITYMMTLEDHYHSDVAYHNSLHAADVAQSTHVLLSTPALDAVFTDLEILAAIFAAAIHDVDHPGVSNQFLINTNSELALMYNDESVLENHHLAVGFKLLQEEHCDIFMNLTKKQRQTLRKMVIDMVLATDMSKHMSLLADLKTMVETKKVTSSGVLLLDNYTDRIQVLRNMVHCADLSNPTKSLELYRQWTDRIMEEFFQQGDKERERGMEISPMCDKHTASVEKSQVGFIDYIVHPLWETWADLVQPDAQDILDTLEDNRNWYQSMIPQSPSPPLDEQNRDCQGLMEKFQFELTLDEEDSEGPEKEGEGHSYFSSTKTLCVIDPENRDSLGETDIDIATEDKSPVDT
Method in brief: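 Live HEK293 cells with a modified cyclic nucleotide-gated (CNG) channel report intracellular cAMP via membrane-potential dye fluorescence (ex 535/em 590 nm). Endogenous PDE-IV was targeted. Compounds were tested at up to 22.9 uM final; RO 20-1724 100 uM served as control.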

[6] = target: Cytochrome P450 3A4 (Homo sapiens) (UniProt P08684); assay: qHTS Assay for Activators of Cytochrome P450 3A4 (AID 885); further: nearly all actives have a fitted effect of over 65% in size
Chain of Cytochrome P450 3A4 (Homo sapiens) (P08684 whole entry, looked up): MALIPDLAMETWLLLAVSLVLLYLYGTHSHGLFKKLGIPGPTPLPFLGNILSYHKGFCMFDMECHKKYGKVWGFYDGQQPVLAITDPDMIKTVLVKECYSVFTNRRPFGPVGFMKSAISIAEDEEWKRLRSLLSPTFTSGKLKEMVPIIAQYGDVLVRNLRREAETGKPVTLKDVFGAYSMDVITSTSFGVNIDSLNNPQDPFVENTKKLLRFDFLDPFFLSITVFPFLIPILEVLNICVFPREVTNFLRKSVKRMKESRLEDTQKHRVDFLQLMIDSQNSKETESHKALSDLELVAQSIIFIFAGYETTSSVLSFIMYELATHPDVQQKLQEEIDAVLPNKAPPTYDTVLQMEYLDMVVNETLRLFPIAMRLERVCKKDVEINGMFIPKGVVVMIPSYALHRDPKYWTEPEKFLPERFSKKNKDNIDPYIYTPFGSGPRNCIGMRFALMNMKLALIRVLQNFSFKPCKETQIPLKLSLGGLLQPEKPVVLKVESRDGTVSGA
Method in brief: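 Using 20nM recombinant human CYP3A4 in potassium phosphate (200mM), substrate Luciferin-PPXE at 25uM, luminescent luciferin detection followed a 60-min RT NADPH reaction; data scaled to 57 uM ketoconazole.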

[7] = qHTS Assay for Lipid Storage Modulators (AID 1519; calls by dose curve; on activity change, negative = inhibition: on the % scale 0 is the no-effect control and ±100 the full control effect); details: Drosophila S3 cells, BODIPY lipid droplet/cell ratio, laser cytometry, cells loaded with oleic acid; for activity change, negative = inhibition: at 57.5 µM (top of the series)
Method in brief: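 Cells seeded at 5,000 per well were treated with compounds over a concentration series and loaded with oleic acid (400 uM, as added). Lipid droplet fluorescence (488 nm excitation, 500-530 nm channel) was read by laser-scanning cytometry and normalized to 20 uM Triacsin C.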

[8] = target: Ubiquitin carboxyl-terminal hydrolase 1 (Homo sapiens) (UniProt O94782); assay: Inhibitors of USP1/UAF1: Pilot qHTS (AID 504865); further: nearly all actives have a fitted effect of over 35% in size; further: potency means the concentration at half of the fitted maximal effect;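 on activity change, negative = inhibition: rhodamine fluorescence freed from ubiquitin-rhodamine substrate followed over time; top concentration of the series differs between compounds; on the % scale 0 is the no-effect control and ±100 the full control effect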
Chain of Ubiquitin carboxyl-terminal hydrolase 1 (Homo sapiens) (O94782 whole entry, looked up): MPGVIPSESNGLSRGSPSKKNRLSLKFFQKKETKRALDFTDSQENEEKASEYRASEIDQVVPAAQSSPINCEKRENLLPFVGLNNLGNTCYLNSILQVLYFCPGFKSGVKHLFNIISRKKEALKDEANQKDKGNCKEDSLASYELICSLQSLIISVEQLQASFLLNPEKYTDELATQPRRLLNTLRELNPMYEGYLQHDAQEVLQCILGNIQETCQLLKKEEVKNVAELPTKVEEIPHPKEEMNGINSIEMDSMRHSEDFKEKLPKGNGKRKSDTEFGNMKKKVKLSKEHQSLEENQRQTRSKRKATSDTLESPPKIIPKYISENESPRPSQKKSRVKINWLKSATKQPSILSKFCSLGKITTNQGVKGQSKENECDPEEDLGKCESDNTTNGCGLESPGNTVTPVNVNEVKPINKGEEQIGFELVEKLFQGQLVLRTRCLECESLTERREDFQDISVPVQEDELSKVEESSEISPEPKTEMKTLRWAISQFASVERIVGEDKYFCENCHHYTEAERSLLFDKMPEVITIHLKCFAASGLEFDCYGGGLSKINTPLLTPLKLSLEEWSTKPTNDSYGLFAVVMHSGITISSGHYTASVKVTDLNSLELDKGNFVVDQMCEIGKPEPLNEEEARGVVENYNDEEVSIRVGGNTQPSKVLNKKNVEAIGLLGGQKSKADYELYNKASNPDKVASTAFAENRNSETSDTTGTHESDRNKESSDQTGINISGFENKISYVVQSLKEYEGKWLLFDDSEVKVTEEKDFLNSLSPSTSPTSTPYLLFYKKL
Method in brief: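 In 50mM HEPES pH 7.8 containing 0.5mM EDTA, 1mM TCEP, 0.1 mg/ml BSA and 0.01% Tween-20, 1nM USP1/UAF1 is exposed to compound for 15 min, then Ub-Rho (150nM final) is added and fluorescence is read over time.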

[9] = target: DNA dC->dU-editing enzyme APOBEC-3G (Homo sapiens) (UniProt Q9HC16); assay: qHTS for inhibitors of Vif-A3G interactions: Validation (AID 588379); further: 0% is about no effect
Chain of DNA dC->dU-editing enzyme APOBEC-3G (Homo sapiens) (Q9HC16 whole entry, looked up): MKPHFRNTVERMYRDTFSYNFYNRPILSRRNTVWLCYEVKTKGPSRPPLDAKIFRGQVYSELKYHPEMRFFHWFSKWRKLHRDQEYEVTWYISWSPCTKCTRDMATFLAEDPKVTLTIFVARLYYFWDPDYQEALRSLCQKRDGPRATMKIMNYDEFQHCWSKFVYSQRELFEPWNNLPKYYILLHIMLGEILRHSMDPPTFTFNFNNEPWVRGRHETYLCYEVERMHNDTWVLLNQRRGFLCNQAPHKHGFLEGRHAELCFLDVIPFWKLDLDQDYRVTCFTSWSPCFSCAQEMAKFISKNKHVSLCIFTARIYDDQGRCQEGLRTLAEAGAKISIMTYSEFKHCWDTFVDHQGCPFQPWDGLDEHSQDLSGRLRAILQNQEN
Method in brief: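 Yellow fluorescence (Ex 488, Em 500-530) of Vif-coexpressing HeLa A3G-eYFP cells, scanned by Acumen cytometer, reports blocked A3G degradation. Cells plated at 700/well overnight at 37 deg C before compound addition, then a further overnight compound incubation at 37 deg C.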

[10] = system: Zika virus NS2B-NS3 protease; assay: Primary screen GU AMC qHTS for Zika virus inhibitors (AID 1347154);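 further: 0% = no-inhibitor control and -100% = no-enzyme control; nearly all actives have a fitted effect of over 70% in size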
Method in brief: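 Unlinked Zika NS2B hydrophilic domain/NS3 protease domain noncovalent complex (25 nM final) in 10 mM Tris-HCl pH 8.0, 0.01% Tween 20, with AMC peptide substrate. Fluorescence (ex 340, em 450 nm) change over 15 min, room temperature; percent inhibition fitted to 4-parameter Hill equation.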

[11] = Primary qHTS for small molecule stabilizers of the endoplasmic reticulum resident proteome: Secreted ER Calcium Modulated Protein (SERCaMP) assay (AID 1508630); further: on the % scale 0 is the no-effect control and ±100 the full control effect
Method in brief: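 The SH-SY5Y reporter protocol was run at 3 concentrations up to 38.3 uM (primary) or 11 concentrations (follow-up): 16 h compound, 100 nM thapsigargin for 4 h, then extracellular luciferase luminescence.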

[12] = target: Cytochrome P450 2D6 (Homo sapiens) (UniProt P10635); assay: qHTS Assay for Inhibitors and Substrates of Cytochrome P450 2D6 (AID 891); further: potency means the concentration at half of the fitted maximal effect; nearly all actives have a fitted effect of over 60% in size
Chain of Cytochrome P450 2D6 (Homo sapiens) (P10635 whole entry, looked up): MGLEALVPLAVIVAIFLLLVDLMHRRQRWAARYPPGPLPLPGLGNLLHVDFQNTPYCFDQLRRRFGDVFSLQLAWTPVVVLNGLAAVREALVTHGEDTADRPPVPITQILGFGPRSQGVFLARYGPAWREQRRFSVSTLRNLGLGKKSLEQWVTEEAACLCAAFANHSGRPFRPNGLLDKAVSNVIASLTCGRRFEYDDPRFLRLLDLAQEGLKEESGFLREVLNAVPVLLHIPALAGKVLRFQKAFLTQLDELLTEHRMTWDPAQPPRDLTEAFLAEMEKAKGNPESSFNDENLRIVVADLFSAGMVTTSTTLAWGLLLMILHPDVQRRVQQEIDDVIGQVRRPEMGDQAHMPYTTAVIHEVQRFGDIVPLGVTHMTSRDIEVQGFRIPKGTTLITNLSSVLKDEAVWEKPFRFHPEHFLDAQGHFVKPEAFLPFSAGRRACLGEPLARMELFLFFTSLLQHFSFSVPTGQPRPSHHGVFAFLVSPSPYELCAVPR
Method in brief: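 Luminescent read-out of luciferin formed by 5 nM human CYP2D6 demethylating 30 uM Luciferin-ME EGE (Km level) over 60 min at room temperature after NADPH regeneration addition. Data normalized to full inhibition by 1.43 uM quinidine.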

[13] = measured here: cell count channel max response
[14] = measured here: lipid channel max response

C1=C(CN2CCOCC2)COc2c1cccc2OC[C@@H]1CNCCO1
3.99%: max response [7, 14]
5.43%: max response [7, 13]
inactive: Potency [2] > 46 µM | Potency [3] > 46 µM | Potency [4] | Potency [5] | Potency [6] | activity change, negative = inhibition [7] 0.797% | Potency [8] | Potency [9] | Potency [10] | Potency [11]
active: Potency [1] 12.6 µM

C[N+](C)(CCCCCC[N+](C)(C)CCCN1C(=O)c2ccccc2C1=O)CCCN1C(=O)c2ccccc2C1=O
-18.6%: max response [7, 13]
-20.9%: max response [7, 14]
inactive: Potency [2] > 46 µM | Potency [3] > 46 µM | Potency [4] | activity change, negative = inhibition [7] -4.59% | Potency [8] | Potency [9] | Potency [10] | Potency [11]

C[C@@H]1Nc2ccc(Cl)cc2S(=O)(=O)N1
-1.71%: max response [7, 13]
3.08%: max response [7, 14]
inactive: Potency [2] > 46 µM | Potency [3] > 46 µM | Potency [4] | Potency [5] | activity change, negative = inhibition [7] 6.73% | Potency [8] | Potency [9] | Potency [10] | Potency [11]

CC[N+](C)(CC)CC(=O)Nc1c(C)cccc1C
inactive: Potency [2] > 46 µM | Potency [3] > 46 µM | Potency [4] | Potency [5] | activity change, negative = inhibition [7] 0.67% | Potency [8] | Potency [9] | Potency [10] | Potency [11]
-8.79%: max response [7, 14]
-9.49%: max response [7, 13]

N[C@@H](C(=O)O)[C@H](CC(=O)O)c1ccc(Cl)cc1
-17.6%: max response [7, 14]
active: Potency [12] 2.51 µM
-14.9%: max response [7, 13]
inactive: Potency [1] | Potency [3] > 46 µM | Potency [4] | Potency [5] | activity change, negative = inhibition [7] -4.76% | Potency [9] | Potency [10] | Potency [11]

N[C@](CC1c2ccccc2Oc2ccccc21)(C(=O)O)[C@@H]1C[C@@H]1C(=O)O
12.4%: max response [7, 13]
inactive: Potency [2] > 46 µM | Potency [3] > 46 µM | Potency [4] | Potency [5] | activity change, negative = inhibition [7] 5.89% | Potency [9] | Potency [10] | Potency [11]
20%: max response [7, 14]
active: Potency [1] 31.6 µM

N[C@@H](CSS(=O)(=O)O)C(=O)O
inactive: Potency [2] > 46 µM | Potency [3] > 46 µM | Potency [5] | activity change, negative = inhibition [7] 3.51% | Potency [9] | Potency [10] | Potency [11]
7.41%: max response [7, 14]
2.48%: max response [7, 13]
active: Potency [1] 39.8 µM | Potency [8] 39.8 µM

O=C(O)CCC/C=C\C[C@@H]1CO[C@H](C(F)(F)F)O[C@@H]1c1ccccc1O
-8.58%: max response [7, 13]
inactive: Potency [2] > 46 µM | Potency [3] > 46 µM | Potency [4] | Potency [6] | activity change, negative = inhibition [7] 0.11% | Potency [8] | Potency [10] | Potency [11]
-8.44%: max response [7, 14]
